# Measurements from PubChem BioAssay (NCI).
# “And” between values parts separate entries of the source, which are not always exact repeats. Equal values may be shown once. The panel holds about 83,000 compounds, 20% with a hit somewhere; the sample as a whole holds those more often.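 Interpretation: 100, growth as untreated; towards 0, rising growth inhibition; 0, no net growth; 0 to -100, cell death. Compounds scoring below 10 were considered active.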 A number with no mark means an inactive call. The source made the active and inactive calls.
# System: A498 renal
# Assay: NCI-60 one-dose screen, 48 h (100 = growth as untreated, 0 = no growth, -100 = all killed)
# Conditions: 10 µM unless noted
row,Compound,growth
1,CCc1cccc2c3c(sc12)C(c1ccc(F)cc1)C(C#N)=C(/N=C/c1ccc(Cl)cc1)O3 (stereo not given),-10.4% (active)
2,Cc1ccc2c(n1)C(=O)C(Cl)=C(Nc1ccc(C(=O)OC(C)(C)C)cc1)C2=O,110% [9.25 µM]
3,Clc1ccc2[nH]cc(-c3cncn3CCc3ccc4c(c3)OCO4)c2c1,56.3%
4,CCCCCCCCCC(=O)NC(C)(C)C(=O)N1CCC[C@H]1C(=O)N[C@@H](CC(C)C)C(=O)N[C@@](C)(CC)C(=O)N[C@@H](CCC(N)=O)C(=O)N[C@H](CCC(N)=O)C(=O)NC(C)(C)C(=O)NC(C)(C)C(=O)N[C@@H](CCC(N)=O)C(=O)N[C@H](CC(C)C)C(=O)N[C@H](CO)CC(C)C,-91.3% (active) and -31.5% (active)
5,C=C1CCc2nc(SCC(=O)O)ccc2N1,85.7%
6,CC[C@]12C=CCN3CC[C@@]4(c5ccc(OC)cc5N(C)[C@H]4[C@@](O)(C(=O)OC)[C@@H]1OC(=O)CCN1CCc4ccccc4C1)[C@@H]32,94.5%
7,CCOC(=O)c1cccnc1Nc1ccc(NC(=O)Nc2ccc(Cl)c(C(F)(F)F)c2)cc1,41.3%
8,Cc1ccc(S(=O)(=O)NCCCNc2nccc(-c3[nH]c(-c4ccccc4)nc3-c3ccc(F)c(O)c3)n2)cc1,76.3%
9,O=C(CSc1nnc(-c2ccc(Cl)cc2)n1-c1ccccc1)Nc1ccc(Cl)cc1,41.4%
10,Cc1ccc2c(n1)C(=O)C(Cl)=C(Nc1ccc(C(F)(F)F)cc1)C2=O,79%
11,CC(=O)C1=C(C)NC(NNc2ccccc2)=NC1c1ccc([N+](=O)[O-])cc1 (stereo not given),91.9%
12,NC(N)=NS(=O)(=O)c1ccc(N=Nc2c(N)nn(-c3ccc([N+](=O)[O-])cc3[N+](=O)[O-])c2N)cc1,94.5%
13,NCCNC(=O)c1cccc(COc2ccccc2NC(=O)c2cc(Br)c(Br)[nH]2)c1,81.1%
14,COC(=O)CCCNCCCn1ccc2cc(NCc3cccc(-c4ccccc4)c3C)ccc21,16.4%
15,O=C(CCCCCCN1CC(=O)N2[C@@H](c3ccccc3Br)c3[nH]c4ccccc4c3C[C@H]2C1=O)NO,74.7%
16,CCCCOc1ccc(S(=O)(=O)N2CCN(c3nc(C)cc(N4CCOCC4)n3)CC2)cc1,37.1%
17,NS(=O)(=O)c1ccc(CCn2c(-c3ccc(C(=O)O)cc3)nc(-c3ccccc3)c2-c2ccccc2)cc1,102%
18,N#C/C(=N\Nc1ccc(F)cc1)C(=O)Nc1cc(-c2ccccc2)nn1-c1ccccc1,-4.27% (active)
19,Cn1c2nc3ccccc3c-2cc2ccccc21,21.3%
20,NS(=O)(=O)c1nnc(/N=C/c2c(O)[nH]c3ccccc23)s1,107%

row,Compound,growth
1,NC(=O)c1c(NC(=O)c2ccc(C(F)(F)F)cc2)sc2c1CCC(=O)C2,89.4%
2,O=C(N/N=C\c1ccc([N+](=O)[O-])cc1)c1ccc2nc(-c3ccc(Br)cc3)[nH]c2c1,21.4%
3,C#CCN(C)CCCOc1ccc(NC(=O)CCCCCCC(=O)NO)cc1Cl,-12.1% (active)
4,Fc1cc(F)cc(NNC(=S)c2ccccc2)c1,14.4%
5,Fc1ccc(-c2cn3c(-c4c[nH]c5ccc(Br)cc45)csc3n2)cc1,91.3%
6,CC[C@]12C=CCN3CC[C@]4(C(=C(C(=O)OC)C1)Nc1cc5c(cc14)[C@@H]1[C@H](O5)[C@@H](O)[C@@]4(CC)CC(C(=O)OC)=C5Nc6cc(O)ccc6[C@@]56CCN1C46)C32 (stereo not given in full),-71.8% (active)
7,Cc1cc(C)cc(NC2=C(Cl)C(=O)c3nc(C)ccc3C2=O)c1,88.3%
8,COc1ccc2c(c1)c(-c1nn3cc(-c4ccncc4)nc3s1)cn2C,83.7%
9,COC(=O)N1CCN(CCNCc2ccc(NC(=O)c3ccc(C)c(C#Cc4cnc5cccnn45)c3)cc2C(F)(F)F)CC1,47.8%
10,CC(C)(O)c1cncc(-c2ccc3ncc(C#N)c(N4CCc5cc(F)c(Cl)cc54)c3c2)c1,-18.3% (active)
11,O=C(/C=C/c1ccc(F)cc1)Nc1cccc2cccnc12,114%
12,C#CCN(C)CCCOc1ccc(NCc2ccc(C(=O)NO)cc2)cc1Cl,-14.9% (active)
13,COCCOc1ccc2ncc(C#Cc3cncc(C(=O)Nc4ccc(CN5CCN(C)CC5)c(C(F)(F)F)c4)c3)n2n1,-50.4% (active)
14,CC(C)NC(=O)c1cc(-c2ccc(NC(=O)Nc3ccc(F)cc3)cc2)nc2cccnc12,107%
15,O=C1c2ccccc2C23C(=C(c4cncnc4)c4ccccc42)CCCN13 (stereo not given),96.4%
16,N#Cc1cccc(-c2cc(-c3ccc4c(c3)OCCO4)[nH]n2)c1,28.4%
17,CCC(=C(c1ccc(OCCN(C)C)cc1)c1ccc(OCCN(C)C)cc1)c1ccc(Cl)cc1,-23.3% (active)
18,COc1ccccc1/C=C1\Oc2ccc(O)c(O)c2C1=O,85.1%
19,CN1CCN(c2ccc(Nc3nc(NCCCNS(=O)(=O)c4ccccc4)c4sccc4n3)cc2)CC1,131%
20,Nc1nc(=O)n([C@H]2C[C@H](O)[C@@H](CO)O2)cc1C=O,121%
